# Reference: ChEMBL document CHEMBL3988442, “University of Dundee, Small-Polar-MMV Screening Library” (2021)
# Screen size: about 66,000 compounds; about 960 (1.5%) showed an effect of 50% or more. What follows is part of a selection rich in strong results, with near analogues and random picks from the rest.
# System: Trypanosoma brucei
# Assay: Trypanosoma brucei 72 hour study
# Assay type: functional, organism-based
# Design: scale not given: in the data most compounds retested in dose-response had high values
SMILES,"Percent Effect (30.3 µM, […])","Percent Effect (30 µM, 30.03 µM)"
Cl.c1cnc(Nc2cncc(C3CCCN3)n2)cn1 (stereo unspecified),99.3%,
Cn1ccnc1-c1nc(NC2CCCC2)ncc1-c1cccc(F)c1,20.44%,
COc1ccc2c(c1)c(-c1nc(N(C)C)ncc1CN)cn2C,100.6%,
CCN(CC)S(=O)(=O)c1ccc(CNC(=O)c2cc(C)on2)cc1,58.42%,
CN(C)c1cccc(C2CCCN2CCCN2CCOC2=O)c1 (stereo unspecified),100.6%,
CO[C@H]1C[C@@H]2CN(C(=O)Cc3ccc(C)s3)C[C@@H]2C1,15.04%,
Cn1nc(C(=O)N2CCOCC2)cc1C(=O)Nc1c(Cl)cccc1Cl,,-27.89%
COCCCN(C)c1cc(C(F)(F)F)nc(-c2cccnc2)n1,,14.1%
CCCc1cncnc1N1CCC(NCc2ccncc2)CC1,,-66.51%
CN(c1ncc(C(=O)NCc2ccccc2)c(N)n1)C1CCCCC1,91.96%,
COCCNC(=O)[C@H]1C[C@@H]2CCN(c3ncccn3)C[C@H]2O1.O=C(O)C(F)(F)F,-89.35%,
CNCC(=O)N1CCCC1c1cncc(Oc2ccc(F)cc2)n1.Cl (stereo unspecified),-5.938%,
COc1cc(C)c(S(=O)(=O)NCc2cccnc2N(C)C)c(C)c1,6.422%,
CC[C@H](C)[C@H](N)C(=O)N1CC(=O)c2sc(NC3CCCCC3)nc2C1,89.66%,
Cc1cc(F)cc2c(N3CCS(=O)(=O)CC3)c(C#N)cnc12,6.61%,
COc1ccc(C)cc1S(=O)(=O)NCC(c1cccn1C)N(C)C (stereo unspecified),,-85.17%
CCCNC(=O)c1cc2c(s1)CCN2C(=O)c1ccccc1,-5.969%,
COc1cc(Cc2nc3c([nH]2)CC(C)(C)CNC3=O)cc(OC)c1,,-74.64%
CCCC(=O)N(C)Cc1nc(N2CCCC2)ncc1-c1ccncc1.Cl,24.09%,
COCC1CN(C(=O)Nc2cc(Cl)cc(Cl)c2)CCO1 (stereo unspecified),-16.88%,
COc1ccc(OCc2sc(C3(O)CCCNCC3)nc2C)cc1.Cl (stereo unspecified),57.18%,
COc1cc(CN[C@@H]2COC[C@H]2Cc2cc(C)no2)cc(OC)c1.O=C(O)CC(O)(CC(=O)O)C(=O)O,16.22%,
Cc1cnn(C2CCCN(C(=O)Cc3c(C)nn(C)c3C)C2)c1 (stereo unspecified),-16.8%,
Br.Cc1c(NC(=O)CN2CCN(C3CCCC3)C(=O)C2)cnn1C,-20.91%,
Cc1cccc(CN(Cc2ccc(C)o2)C2CC(C)(C)NC(C)(C)C2)n1.O=C(O)CC(O)(CC(=O)O)C(=O)O,14.76%,
CN1CC2(CCN(Cc3cccnc3)CC2)c2cc(F)ccc21,-24.44%,
